# Assay results published in the supplement of paper PMC4466140.
# Legend:
# Assay in all cases: SPOT peptide array binding signal intensity (averaged, normalized) (arbitrary units (background-subtracted, floor 0; scale differs between SH3 domains)); higher = stronger binding of the SH3 domain to the peptide
# CaNbp2 = target: CaNbp2
# In short: (§1)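 Cellulose membranes carried synthetic 15-mer peptides with cysteines swapped for serines. These were incubated overnight at 4°C with 10 μg/ml of GST-fused SH3 domains from four yeast species in TBS-based blocking buffer. Binding signal, detected with anti-GST antibody and quantified in Genespotter, is the normalized, background-subtracted spot intensity averaged over replicates, in arbitrary units specific to each domain.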
# CaRvs167 = target: CaRvs167
# In short: as §1
# CaRvs167-3 = target: CaRvs167-3
# In short: as §1
# CaSho1 = target: CaSho1
# In short: as §1
# CaSla1-D1-D2 = target: CaSla1-D1-D2
# In short: as §1
# CaSla1-D3 = target: CaSla1-D3
# In short: as §1
# ScAbp1 = target: ScAbp1
# In short: as §1
# ScBbc1 = target: ScBbc1
# In short: as §1
# ScBem1-D1 = target: ScBem1-D1
# In short: as §1
# ScBzz1-D1 = target: ScBzz1-D1
# In short: as §1
# ScBzz1-D2 = target: ScBzz1-D2
# In short: as §1
# ScCyk3 = target: ScCyk3
# In short: as §1
# ScFus1 = target: ScFus1
# In short: as §1
# ScHof1 = target: ScHof1
# In short: as §1
# ScHse1 = target: ScHse1
# In short: as §1
# ScLsb1 = target: ScLsb1
# In short: as §1
# ScLsb2 = target: ScLsb2
# In short: as §1
# ScLsb3 = target: ScLsb3
# In short: as §1
# ScLsb4 = target: ScLsb4
# In short: as §1
# ScMyo3 = target: ScMyo3
# In short: as §1
# ScMyo5 = target: ScMyo5
# In short: as §1
# ScNbp2 = target: ScNbp2
# In short: as §1
# ScPex13 = target: ScPex13
# In short: as §1
# ScRvs167 = target: ScRvs167
# In short: as §1
# ScSho1 = target: ScSho1
# In short: as §1
# ScSla1-D1-D2 = target: ScSla1-D1-D2
# In short: as §1
# ScSla1-D3 = target: ScSla1-D3
# In short: as §1
# SpAbp1-D1 = target: SpAbp1-D1
# In short: as §1
# SpBbc1 = target: SpBbc1
# In short: as §1
# SpBzz1-D1 = target: SpBzz1-D1
# In short: as §1
# SpBzz1-D2 = target: SpBzz1-D2
# In short: as §1
# SpCyk3 = target: SpCyk3
# In short: as §1
# SpHof1 = target: SpHof1
# In short: as §1
# SpHof1-2 = target: SpHof1-2
# In short: as §1
# SpHof1-3 = target: SpHof1-3
# In short: as §1
# SpHse1 = target: SpHse1
# In short: as §1
# SpLsb1 = target: SpLsb1
# In short: as §1
# SpLsb4 = target: SpLsb4
# In short: as §1
# SpMyo1 = target: SpMyo1
# In short: as §1
# SpNbp2 = target: SpNbp2
# In short: as §1
# SpPex13 = target: SpPex13
# In short: as §1
# SpRvs167 = target: SpRvs167
# In short: as §1
# SpSla1-D1-D2 = target: SpSla1-D1-D2
# In short: as §1
# SpSla1-D3 = target: SpSla1-D3
# In short: as §1
# AgAbp1 = target: AgAbp1
# In short: as §1
# AgBbc1 = target: AgBbc1
# In short: as §1
# AgBem1-D1 = target: AgBem1-D1
# In short: as §1
# AgBzz1-D1 = target: AgBzz1-D1
# In short: as §1
# AgBzz1-D2 = target: AgBzz1-D2
# In short: as §1
# AgCyk3 = target: AgCyk3
# In short: as §1
# AgFus1 = target: AgFus1
# In short: as §1
# AgHof1 = target: AgHof1
# In short: as §1
# AgHse1 = target: AgHse1
# In short: as §1
# AgLsb1 = target: AgLsb1
# In short: as §1
# AgLsb4 = target: AgLsb4
# In short: as §1
# AgMyo5 = target: AgMyo5
# In short: as §1
# AgNbp2 = target: AgNbp2
# In short: as §1
# AgRvs167 = target: AgRvs167
# In short: as §1
# AgSho1 = target: AgSho1
# In short: as §1
# AgSla1-D1-D2 = target: AgSla1-D1-D2
# In short: as §1
# AgSla1-D3 = target: AgSla1-D3
# In short: as §1
# CaAbp1-D1 = target: CaAbp1-D1
# In short: as §1
# CaAbp1-D2 = target: CaAbp1-D2
# In short: as §1
# CaBbc1 = target: CaBbc1
# In short: as §1
# CaBem1-D1 = target: CaBem1-D1
# In short: as §1
# CaBzz1-D1 = target: CaBzz1-D1
# In short: as §1
# CaBzz1-D2 = target: CaBzz1-D2
# In short: as §1
# CaCyk3 = target: CaCyk3
# In short: as §1
# CaFus1 = target: CaFus1
# In short: as §1
# CaHof1 = target: CaHof1
# In short: as §1
# CaHse1 = target: CaHse1
# In short: as §1
# CaLsb1 = target: CaLsb1
# In short: as §1
# CaLsb4 = target: CaLsb4
# In short: as §1
# CaMyo5 = target: CaMyo5
# In short: as §1
binder,measurement,setting,value
ALFRLSFFFPLDPAY,SPOT peptide array binding signal intensity,CaNbp2,1460
same,SPOT peptide array binding signal intensity,CaRvs167,578
same,SPOT peptide array binding signal intensity,CaRvs167-3,964
same,SPOT peptide array binding signal intensity,CaSho1,2260
same,SPOT peptide array binding signal intensity,CaSla1-D1-D2,131
same,SPOT peptide array binding signal intensity,CaSla1-D3,848
same,SPOT peptide array binding signal intensity,ScAbp1,81.5
same,SPOT peptide array binding signal intensity,ScBbc1,9.5
same,SPOT peptide array binding signal intensity,ScBem1-D1,110
same,SPOT peptide array binding signal intensity,ScBzz1-D1,218
same,SPOT peptide array binding signal intensity,ScBzz1-D2,531
same,SPOT peptide array binding signal intensity,ScCyk3,246
same,SPOT peptide array binding signal intensity,ScFus1,3920
same,SPOT peptide array binding signal intensity,ScHof1,2.5
same,SPOT peptide array binding signal intensity,ScHse1,4160
same,SPOT peptide array binding signal intensity,ScLsb1,70.2
same,SPOT peptide array binding signal intensity,ScLsb2,24
same,SPOT peptide array binding signal intensity,ScLsb3,674
same,SPOT peptide array binding signal intensity,ScLsb4,104
same,SPOT peptide array binding signal intensity,ScMyo3,35
same,SPOT peptide array binding signal intensity,ScMyo5,62.8
same,SPOT peptide array binding signal intensity,ScNbp2,802
same,SPOT peptide array binding signal intensity,ScPex13,116
same,SPOT peptide array binding signal intensity,ScRvs167,91.7
same,SPOT peptide array binding signal intensity,ScSho1,2780
same,SPOT peptide array binding signal intensity,ScSla1-D1-D2,120
same,SPOT peptide array binding signal intensity,ScSla1-D3,426
same,SPOT peptide array binding signal intensity,SpAbp1-D1,303
same,SPOT peptide array binding signal intensity,SpBbc1,57.2
same,SPOT peptide array binding signal intensity,SpBzz1-D1,838
same,SPOT peptide array binding signal intensity,SpBzz1-D2,6.5
same,SPOT peptide array binding signal intensity,SpCyk3,55
same,SPOT peptide array binding signal intensity,SpHof1,844
same,SPOT peptide array binding signal intensity,SpHof1-2,230
same,SPOT peptide array binding signal intensity,SpHof1-3,1850
same,SPOT peptide array binding signal intensity,SpHse1,2380
same,SPOT peptide array binding signal intensity,SpLsb1,15.5
same,SPOT peptide array binding signal intensity,SpLsb4,463
same,SPOT peptide array binding signal intensity,SpMyo1,91
same,SPOT peptide array binding signal intensity,SpNbp2,2350
same,SPOT peptide array binding signal intensity,SpPex13,565
same,SPOT peptide array binding signal intensity,SpRvs167,131
same,SPOT peptide array binding signal intensity,SpSla1-D1-D2,8
same,SPOT peptide array binding signal intensity,SpSla1-D3,192
RRASLFPRDPKRLRP,SPOT peptide array binding signal intensity,AgAbp1,89.5
same,SPOT peptide array binding signal intensity,AgBbc1,87.5
same,SPOT peptide array binding signal intensity,AgBem1-D1,169
same,SPOT peptide array binding signal intensity,AgBzz1-D1,87
same,SPOT peptide array binding signal intensity,AgBzz1-D2,49
same,SPOT peptide array binding signal intensity,AgCyk3,3
same,SPOT peptide array binding signal intensity,AgFus1,223
same,SPOT peptide array binding signal intensity,AgHof1,22.2
same,SPOT peptide array binding signal intensity,AgHse1,1070
same,SPOT peptide array binding signal intensity,AgLsb1,1
same,SPOT peptide array binding signal intensity,AgLsb4,112
same,SPOT peptide array binding signal intensity,AgMyo5,2.5
same,SPOT peptide array binding signal intensity,AgNbp2,107
same,SPOT peptide array binding signal intensity,AgRvs167,0.5
same,SPOT peptide array binding signal intensity,AgSho1,67.5
same,SPOT peptide array binding signal intensity,AgSla1-D1-D2,116
same,SPOT peptide array binding signal intensity,AgSla1-D3,7.5
same,SPOT peptide array binding signal intensity,CaAbp1-D1,520
same,SPOT peptide array binding signal intensity,CaAbp1-D2,362
same,SPOT peptide array binding signal intensity,CaBbc1,304
same,SPOT peptide array binding signal intensity,CaBem1-D1,83
same,SPOT peptide array binding signal intensity,CaBzz1-D1,131
same,SPOT peptide array binding signal intensity,CaBzz1-D2,128
same,SPOT peptide array binding signal intensity,CaCyk3,39
same,SPOT peptide array binding signal intensity,CaFus1,724
same,SPOT peptide array binding signal intensity,CaHof1,1.5
same,SPOT peptide array binding signal intensity,CaHse1,13.2
same,SPOT peptide array binding signal intensity,CaLsb1,0.25
same,SPOT peptide array binding signal intensity,CaLsb4,58.5
same,SPOT peptide array binding signal intensity,CaMyo5,4.5
same,SPOT peptide array binding signal intensity,CaNbp2,464
same,SPOT peptide array binding signal intensity,CaRvs167,8.67
same,SPOT peptide array binding signal intensity,CaRvs167-3,80.2
same,SPOT peptide array binding signal intensity,CaSho1,430
same,SPOT peptide array binding signal intensity,CaSla1-D1-D2,87.5
same,SPOT peptide array binding signal intensity,CaSla1-D3,≤ 0
same,SPOT peptide array binding signal intensity,ScAbp1,284
same,SPOT peptide array binding signal intensity,ScBbc1,18.2
same,SPOT peptide array binding signal intensity,ScBem1-D1,173
same,SPOT peptide array binding signal intensity,ScBzz1-D1,30.5
same,SPOT peptide array binding signal intensity,ScBzz1-D2,104
same,SPOT peptide array binding signal intensity,ScCyk3,108
same,SPOT peptide array binding signal intensity,ScFus1,282
same,SPOT peptide array binding signal intensity,ScHof1,4
same,SPOT peptide array binding signal intensity,ScHse1,1890
same,SPOT peptide array binding signal intensity,ScLsb1,14.5
same,SPOT peptide array binding signal intensity,ScLsb2,1
same,SPOT peptide array binding signal intensity,ScLsb3,248
same,SPOT peptide array binding signal intensity,ScLsb4,4.5
same,SPOT peptide array binding signal intensity,ScMyo3,0.5
same,SPOT peptide array binding signal intensity,ScMyo5,2
same,SPOT peptide array binding signal intensity,ScNbp2,308
same,SPOT peptide array binding signal intensity,ScPex13,≤ 0
same,SPOT peptide array binding signal intensity,ScRvs167,16.3
same,SPOT peptide array binding signal intensity,ScSho1,992
same,SPOT peptide array binding signal intensity,ScSla1-D1-D2,1000
same,SPOT peptide array binding signal intensity,ScSla1-D3,20
same,SPOT peptide array binding signal intensity,SpAbp1-D1,152
same,SPOT peptide array binding signal intensity,SpBbc1,7
same,SPOT peptide array binding signal intensity,SpBzz1-D1,609
